# This is one part of a sample in which hits are shown more often than they occur.
# IMPase inh: membrane-permeable compound that blocks inositol monophosphatase; 120,000 tested, under 10 active; CHO-M1 cells, IP1 accumulation, HTRF TR-FRET ratio; P97697; inhibition (IP1 accumulation), % at 46.1 µM; active = well fitted curve in the direction sought with a large enough effect in the signal ratio, not every such curve was filed as active; inconclusive = small, poorly fitted or top-dose-only effect, or a change in a side signal; inactive = no such curve, though single readings can be large or run the other way; the % refers to the signal ratio;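 note: cells stimulated with carbachol in lithium chloride buffer; plate controls were DMSO basal wells for no effect and reference inhibitor wells for full effect; higher means more IMPase inhibition seen as more IP1 and lower FRET ratio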
# Target sequence (P97697 whole entry, looked up): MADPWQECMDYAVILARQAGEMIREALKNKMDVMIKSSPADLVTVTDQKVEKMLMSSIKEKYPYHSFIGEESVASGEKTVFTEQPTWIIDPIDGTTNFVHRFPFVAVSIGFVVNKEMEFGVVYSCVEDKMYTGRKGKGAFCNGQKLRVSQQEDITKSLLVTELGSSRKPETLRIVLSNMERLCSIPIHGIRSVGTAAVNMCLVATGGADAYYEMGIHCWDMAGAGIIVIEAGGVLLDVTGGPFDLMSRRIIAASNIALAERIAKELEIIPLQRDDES
#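 Elevated IP1 in lysates lowers TR-FRET signal (665/620 ratio and 620 channel reported). Cells were CHO-M1, given carbachol (50 uM as added) plus 50mM LiCl, pH 7.4, 30 min, 37C; compounds titrated up to 46 uM; AC50 by Hill equation.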
# IMPase Li cell: IMPase inhibition in cells with lithium potentiation | Potency, µM (titrated, usually from 59.4 µM), for the others: top-dose activity, negative = IMPase inhibition, usual class: inhibitors | AID 1457 | 0.35% of 210,000 active | CHO-M1 cells, IP1 TR-FRET (IP-One), carbachol + lithium; active = well fitted inhibition curve with a large enough effect; inconclusive = small, poorly fitted or top-dose-only effect; inactive = no such curve, though single readings can be large or run the other way;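 note: IP1 builds up when IMPase is blocked and the TR-FRET signal falls; potency is the fitted concentration of half-maximal effect; plate controls were basal vehicle for no effect and high inhibitor control for full effect; nearly all actives have a fitted effect of over 50% in size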
#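 CHO cells stably expressing M1 receptor (2000/well) were cultured 16–30 h, then exposed to compounds with a small lithium addition for 30 min at 37C. IP1 was measured by TR-FRET competition; AC50 from Hill fits.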
# LMNA splice mod: LMNA splicing modulation | AID 1487 | 0.01% of 200,000 active | HeLa LMNA splicing GFP/RFP minigene ratio, 48 h | Potency, µM (top dose mostly 46.1 µM), for inactives: at the top dose ratio change, negative = inhibition, usual class: inhibitors; active = well fitted inhibition curve with a large enough effect in the signal ratio, with a control signal flat, not every such curve was filed as active; inconclusive = small, poorly fitted or top-dose-only effect, or effect the other way, or a change in a side signal; the % refers to the signal ratio; note: potency is the fitted concentration of half-maximal effect
#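 Read-out is the ratio of GFP to DsRed2 object intensity, acquired by 488 nm laser-scanning cytometry on HeLa lamin A-EGFP minigene reporter cells. Compound incubation 48 hrs at 37 °C in Opti-MEM with 2% FBS; DMSO 0.5% final.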
# Starred values were filed as active, the others as inactive; ? = inconclusive; / = no result given; ! = not confirmed by another sample; [ ] = remark or other dose. Unless noted, % is set by controls: 0 for no effect and ±100 for the full control effect.
SMILES,IMPase inh,IMPase Li cell,LMNA splice mod
CCCN(CCC)C(=O)[C@@H](CCC(=O)O)NC(=O)c1ccccc1,-4.4[20.6 µM],-3.3%,?
CCCc1cc(=O)oc2c(CN3CCN(C)CC3)c(O)c(Cl)cc12,-21.8,/,-5.2%
COC(=O)c1cc(C)sc1NC(=O)CCCC(=O)O,3.4,17.8%[38.3 µM],9.0%
C=CCOc1ccc(/C(O)=C2\C(=O)C(=O)N(CCOC)C2c2cccnc2)cc1 (stereo not drawn),-18.7,10µM*,-9.6%
CCCCC(CC)CNC(=O)Cc1ccc(-n2c(=O)[nH]c3ccccc3c2=O)cc1 (stereo not drawn),/,/,9.1%[46 µM]
O=C(O)CCc1ccc(-c2ccc(Br)cc2)o1,?,8.91µM*,3.7%
CCCCC/C=C\C/C=C\C/C=C\C/C=C\CCCCCC(N)=O,/,14.3%,/
O=C(Nc1nnc(C(F)(F)F)s1)c1ccc(Br)s1,/,-1.5%,?
CCCc1nc(SCC(=O)Nc2nc3c(s2)CCCC3)c2ccccc2n1,-11.4,12.6µM*,?
COc1ccc(C(=O)Nc2ccc(C(=O)OCC(=O)c3ccccc3)cc2)cc1,2.7,-2.7%[38.3 µM],-3.4%
CCSc1nnc(NC(=O)CCc2ccc(OC)cc2)s1,/,?,4.0%
CCOC(=O)Cc1nnc(NC(=O)CSc2nnc3c4ccccc4n(C(C)C)c3n2)s1,?,?,-3.6%
CCCCc1cc(=O)oc2c(CN3CCCC3)c(O)c(Cl)cc12,?,10µM*,-7.0%
CN1CCN(Cc2c(O)c(Cl)cc3c(-c4ccccc4)cc(=O)oc23)CC1,-13.0,-15.5%[38.3 µM],-14.8%
CCc1ccccc1NC(=O)c1nnn(CC(=O)Nc2cccc(C)c2C)c1N,?,10µM*,-7.2%
Cc1ccc(-c2nnc(Nc3ccc(O)cc3)c3ccccc23)cc1S(=O)(=O)NCC1CCCO1 (stereo not drawn),1.6,/,/
COCCCN1C(=O)C(=O)/C(=C(/O)c2ccc(OCC(C)C)cc2C)C1c1cccnc1 (stereo not drawn),?,?,14.2%
COC(=O)c1cc(C)sc1NC(=O)C1C2C=CC(CC2)C1C(=O)O (stereo not drawn),/,10µM*,?
COc1ccc(C(=O)NNC(=O)CSc2ccccc2)cc1,/,5.2%,/
CC(=O)c1oc2ccccc2c1NC(=O)CCCN1C(=O)c2ccccc2C1=O,7.0,12.6µM*,1.5%
CCS(=O)(=O)c1cccc(C(=O)Nc2ccc(-c3nc4ccccc4s3)c(O)c2)c1,/,/,13.6%[46 µM]
COc1ccc(N2CCN(C(CNC(=O)c3c(F)cccc3F)c3ccc4c(c3)OCO4)CC2)cc1 (stereo not drawn),/,/,5.1%[46 µM]
COC(=O)CCC(=O)c1oc2ccccc2c1NC(=O)CCCN1C(=O)c2ccccc2C1=O,0.7,-9.0%[38.3 µM],1.4%
COc1ccc(C(=O)COC(=O)c2ccc(NC(=O)c3ccccc3)cc2)cc1,7.9,11.2µM*,?
N#Cc1c(-c2ccccc2)nc(SCC(=O)N(c2ccccc2)c2ccccc2)[nH]c1=O,-23.8,-17.8%,-11.7%
SMILES,IMPase inh,IMPase Li cell,LMNA splice mod
OC[C@@H]1O[C@@H](n2cnc3c(SCc4ccccc4)ncnc32)[C@@H](O)[C@H]1O,/,-8.7%,/
CCOC(=O)c1c(-c2ccc(Cl)cc2)cn2ccccc12,1.8,28.2µM*,13.6%
Cc1ccc(-c2cc(C(=O)NN3CCOCC3)c3cc(Br)ccc3n2)o1,/,-12.3%,1.4%[46 µM]
CC[C@H](C)N(C)C(=O)c1cc2ccccc2c(-c2ccccc2Cl)n1,5.7,16.2%,/
Cc1cccc(NC(=O)CSc2nc3[nH]ncc3c(=O)[nH]2)c1C,/,0.2%,-0.7%
CCc1ccccc1NC(=O)c1nnn(CC(=O)Nc2cccc(C)c2)c1N,-12.1,-3.8%[38.3 µM],11.4%
CC(C)Cc1ccc(S(=O)(=O)N2CCC(c3ccncc3)CC2)cc1,/,/,-0.7%[46 µM]
N#Cc1c(-c2ccccc2)nc(SCC(=O)Nc2ccccc2)[nH]c1=O,?,?,-4.0%
CC(C)n1c2ccccc2c2nnc(SCC(=O)Nc3ccccc3C(=O)O)nc21,/,7.94µM*,-22.1%[9.22 µM]
COc1cc2cc3c4c(cc(OC)c(OC)c4c2cc1OC)CCN3C,20.5,54.5%,/
CCC(Sc1nc(-c2ccccc2)c(C#N)c(=O)[nH]1)C(=O)Nc1nnc(C)s1 (stereo not drawn),?,3.16µM*,-4.2%
Cc1nc(N2CCN(c3ccccc3)CC2)nc2c1C(=O)CCC2,23.6,29.6%[38.3 µM],-18.8%
CCCc1nc(SCC(=O)Nc2cc(C)on2)c2ccccc2n1,-20.4,?,?
O=c1cc(-c2ccc3c(c2)OCCO3)oc2ccc(Cl)cc12,?,10µM*,?
COc1cc2ccc(=O)oc2cc1O,-25.8,10µM*!,?
N#Cc1c(-c2ccccc2)nc(SCC(=O)Nc2nnc(C(F)(F)F)s2)[nH]c1=O,/,11.2µM*,-3.1%[9.22 µM]
Cn1c(/C(C#N)=C(\O)COc2ccc3ccccc3c2)nc2ccccc21,6.4,7.08µM*,?
COC(=O)c1cc(C)sc1NC(=O)C1CC=CCC1C(=O)O (stereo not drawn),?,11.2µM*,-0.4%
Cc1nn(C)c2c1c(-c1ccccc1)cc(=O)n2CC(=O)NC(C)c1ccccc1 (stereo not drawn),/,/,19.2%[46 µM]
N#Cc1c(-c2ccc(Cl)cc2)nc2n(c1=O)CCCS2,0.1,?,4.1%
Cc1cc(C)nc(NS(=O)(=O)c2ccc(NC(=O)CSc3nc4ccccc4[nH]3)cc2)n1,/,-0.5%,-26.1%
O=C(O)c1cc(Cl)cc(Cc2cc(Cl)cc(C(=O)O)c2O)c1O,/,-1.9%,/
Cc1cccc(NC(=O)CSc2nc(-c3ccccc3)c(C#N)c(=O)[nH]2)c1C,?,10µM*,15.9%
CNC(=O)[C@H](Cc1c[nH]c2ccccc12)NC(=O)[C@@H](CC(=O)NO)CC(C)C,/,-3.6%,/
NS(=O)(=O)c1cc2c(cc1Cl)=NC(CCC(=O)O)=NS=2(=O)O,/,-5.0%,/
SMILES,IMPase inh,IMPase Li cell,LMNA splice mod
Cc1ccc(C)c(/C(O)=C2\C(=O)C(=O)N(CCCN3CCOCC3)C2c2cccnc2)c1 (stereo not drawn),4.4,28.7%[38.3 µM],-10.4%
O=C1CCCc2nc(N3CCN(c4ccccc4)CC3)ncc21,-7.6,11.2µM*,8.7%
CCCCC/C=C\C/C=C\C/C=C\C/C=C\CCCC(=O)O[C@@H](CO)COC(=O)CCCCCCCCCCCCCCCCC,/,1.7%,/
O=C(c1csnn1)N1CCC2(CC1)CCN(c1ccncc1)CC2,/,29.3%,/
Cc1cc(=O)oc2c(CN3CCN(C)CC3)c(O)c(Cl)cc12,?,12.6µM*,5.1%
Nc1ccccc1-c1n[nH]c(=S)s1,/,12.6µM*,-24.3%[46 µM]
COc1ccc(C(=O)CCC(=O)Nc2cccnc2)cc1,/,-4.5%,?
C=CCSc1nc(-c2ccccc2)c(C#N)c(=O)[nH]1,?,?,-2.4%
CC/C(=C(\c1ccccc1)c1ccc(OCCN(C)C)cc1)c1ccc(O)cc1,/,-1.7%,/
O=c1cnc2cnc(N3CCNCC3)nc2n1C1CC1,/,-2.1%,-0.6%
COc1ccc(NC(=O)CCC(=O)c2ccc(-c3ccccc3)cc2)cc1,-14.8,31.6µM*,-0.7%
O=Cc1sc(N2CCOCC2)nc1-c1ccccc1,/,14.1µM*,/
CCC(Sc1nc(C)cc(=O)[nH]1)C(=O)Nc1nc(-c2ccccc2)cs1 (stereo not drawn),-1.3,35.8%[38.3 µM],?
C/C(N)=C(/C#N)C(=O)CSc1nc2ccccc2c(=O)n1-c1ccc(C)cc1,4.6,?,-20.4%
COc1ccc2ccc(=O)oc2c1CC=C(C)C,/,7.0%,-11.9%
